# ABCB6 inh MLPCN: human ABCB6 transporter inhibition; K562-ABCB6 porphyrin accumulation, flow cytometry, 1 h; hits give low values; fluorescence ratio to DMSO, % at 10 µM; 360,000 tested, 0.19% active; AID 602162;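 active = fluorescence ratio to DMSO below 75%, the collection mean minus 3 SD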;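 note: signal is porphyrin accumulated inside mitochondria; lower ratio means ABCB6 inhibition with less porphyrin fluorescence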
# Exocytosis inh: blocks lytic granule exocytosis; TALL-104 LAMP-1 surface exposure, flow cytometry; cells stimulated with thapsigargin and PMA; inhibition, % at 10 µM; 360,000 tested, 0.66% active;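 active = inhibition above about 55%, limit read from the data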
# VLA-4 inh: inhibition in a human VLA-4 binding assay | P13612 | VLA-4 expressing cells, ligand binding flow cytometry | inhibition, % (about 7 µM as worked out from the volumes in the protocol) | 330,000 tested, 0.2% active; in the data active = inhibition above about 50%
# CaV13 FRET inh: Disruptors of the CACNA1D IQ motif to Ca2+-dependent inactivation inhibitor domain association, primary screening, Förster resonance energy transfer in intact living … | HEK cells, CFP/YFP FRET ICDI-IQ, plate reader, 10 min; percent FRET-ratio fall versus neutral wells | inhibition, % at 12.3 µM | 340,000 tested, 0.098% active | AID 743397;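 active = mean replicate inhibition of at least 30% and at least 1% of replicates passing that level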
# Granule exo CP1: blocks lytic granule exocytosis; 1,500 tested, 11% active; inhibition, % at 10 µM; shares compounds with Exocytosis inh; TALL-104 cells, LAMP-1 externalization, flow cytometry; stimulated with PMA plus thapsigargin; in the data active = inhibition above about 60%
# Hits are given with their value; . = inactive; / = no result shown. The list is not random: actives were taken first. Their share in the collection is about 1.1%.
SMILES,ABCB6 inh MLPCN,Exocytosis inh,VLA-4 inh,CaV13 FRET inh,Granule exo CP1
COc1ccc(NC(=O)N2CCCC2C(=O)NCc2ccc(F)cc2)cc1 (stereo not given),.,.,.,/,/
C#CCNC(=O)C1=C[C@@H](c2ccc(C#C)cc2)[C@H](CCCO)[C@@H](OCC)O1,.,.,.,.,/
COc1ccccc1C(=O)N/C(=C\c1cn(C)c2ccccc12)C(=O)NCCCn1ccnc1,.,67.4,.,.,.
CCOc1ccccc1N(CC(=O)NC1CCCCC1)S(=O)(=O)c1ccc(C)cc1,.,93.4,.,.,.
COc1ccc(OC)c(NC(=O)c2cccc3c2C(=O)N(C2CCCCC2)C3)c1,.,78.3,.,.,.
Cc1ccc2nc(-c3ccc(NC(=O)CNC4CC4)cc3)sc2c1,.,74,/,.,.
COc1ccc(-c2ccc3c(n2)CCCN3S(=O)(=O)c2c(C)noc2C)cc1,/,/,/,.,/

# High-throughput results (PubChem)
